# Bioassay records (PubChem)
# STK33 kin inh – inhibitors of human STK33 kinase | AID 2322 | inhibition, % at 12.5 µM | ADP-Glo luminescence, MBP substrate | 27,000 tested, 0.44% active | Q9BYT3; in the data active = inhibition above about 20%
# ID4 binder – ID4 (human) binding | P47928 | small molecule microarray, Flag-ID4 binding, fluorescence F/B | calls only | 31,000 tested, 1.2% active; call rule not given here;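 note: a binder raises fluorescence above local background on the spot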
# Active calls of the source: *; i = inactive; · = no result; + = active, no number. Shown is part of a subset that was picked to be rich in hits.
SMILES,STK33 kin inh,ID4 binder
CCC(C)[C@H]1C(=O)O[C@H](C(C)C)C(=O)N(C)[C@@H](C(C)CC)C(=O)O[C@H](C(C)C)C(=O)N(C)[C@@H](C(C)CC)C(=O)O[C@H](C(C)C)C(=O)N1C (some centres undefined),-3,·
C[C@H]1O[C@@H](O[C@H]2C[C@@H](O)[C@]3(CO)C4C(CC[C@]3(O)C2)[C@@]2(O)CC[C@H](C3=CC(=O)OC3)[C@@]2(C)C[C@H]4O)[C@@H](O)[C@@H](O)[C@H]1O (some centres undefined),0,i
Cc1c(C(=O)c2cccc3ccccc23)c2cccc3c2n1[C@@H](CN1CCOCC1)CO3,·,+
